In PubChem BioAssay (Tox21) one finds Potency and activity change, negative = cytotoxicity data, which are given here for 40 molecules.

Results filed as inconclusive are left out. Where a call stands in place of a potency, no number is given. Values without a mark were called inactive. Activity calls are given as the source filed them. The call rests on the fitted dose curve; in most records, active means well fitted cell-killing curve with a large enough effect in the repeat runs; inconclusive means weak or mixed curves, or effect the other way; inactive means flat fitted curve, though single readings scatter.
Potency means the concentration at half of the fitted maximal effect.

This experiment in a line: qHTS assay to identify small molecule antagonists of the retinoid acid receptor (RAR) signaling pathway - cell viability counter screen (AID 1159551). Further: nearly all actives have a fitted effect of over 35% in size. To be noted: C3RL4 cells viability, ATP luminescence (CellTiter-Glo), 6 h; series mostly up to 92.4 µM. The source says: U.S. Tox21 Program National Center for Advancing Translational Sciences [NCATS] NIH Chemical Genomics Center [NCGC] U.S. Environmental Protection Agency [EPA] National Institutes of Environmental Health Sciences [NIEHS] National Toxicology Program [NTP] U.S. Food and Drug Administration [FDA] Tox21 Assay Overview: All-trans Retinoic acid (atRA) is the potent natural metabolite of retinol and plays an important role in normal embryonic development and maintenance of cellular phenotype in adult animals. atRA is the activating ligand for the retinoic acid receptors (RARs) which form heterodimers with retinoid X receptors (RXRs) on the retinoic acid response element (RARE). Through activation of the RAR/RXRs nuclear receptors, atRA regulates the transcription of a large number of protein-coding genes and regulatory RNAs. Intracellular levels of atRA are controlled by the retinol signaling pathway (RSP) that regulates the biosynthesis and catabolism of atRA to maintain physiological levels. Chemicals that interfere with the RSP can cause abnormal intracellular levels of atRA and therefore are potential developmental toxicants. To assess compounds for the potential adverse effect on embryonic development through interfering with retinol signaling, a cell-based RARE luciferase reporter gene assay was used. C3RL4 cell line (OARSA/CFSAN/FDA, Laurel, MD) was used to screen Tox21 10K compound library for identifying inhibitors of the RSP. Also cytotoxicity was assessed by determining the viability of cells based on the quantitation of ATP.
Tox21 Assay Protocol Summary: C3RL4 cells were seeded at 1,000/well in 4 uL of assay medium into white solid 1,536-well tissue culture plates (Greiner Bio-One North America Inc. Monroe, NC) using a Multidrop Combi (Thermo Scientific, Waltham, MA) dispenser. After incubation at 37 C and 5% CO2 for an overnight, 23 nL of compounds dissolved in DMSO, positive control or DMSO only were transferred by a Pintool station (Kalypsys, San Diego, CA). One ul of 1 uM (final concentration) of Retinol was added right after the compound addition by using a Flying Reagent Dispenser (FRD) (Aurora Discovery, San Diego, CA). After 6 hr incubation at 37 C and 5% CO2, 5 uL of CellTiter-Glo reagent (Promega Corporation, Madison, WI) was added to each assay plate using an FRD. Luminescence was quantified on a ViewLux plate reader (PerkinElmer, Waltham, MA) after 30 min incubation at room temperature.
On to `CCC[CH2][Sn]([CH2]CCC)([CH2]CCC)[O][Sn]([CH2]CCC)([CH2]CCC)[CH2]CCC`, for which the Potency is 1.5 µM (active).

Consider `C=Cc1cccc(CCl)c1`, for which the Potency result is “inactive”.

Consider `CCOP(=S)(NC(C)C)Oc1ccccc1C(=O)OC(C)C` (stereo not given), for which the Potency result is “inactive”.

Turning to `CC(=O)[O-].CC(=O)[O-].CC(=O)[O-].[Sb+3]`, the activity change, negative = cytotoxicity is 3.99% [at 3.27 µM].

For the molecule `CCCCN(CCCC)C(=S)S`, the Potency entry was “inactive”. Consider `N#Cc1sc2c(=O)c3ccccc3c(=O)c=2sc1C#N`, for which the Potency was 27.3 µM (active).

Take `C=C(C)C(=O)[O][Sn]([CH2]CCC)([CH2]CCC)[CH2]CCC`: the Potency was 7.7 µM (active). As to `Cc1ccccc1OP(=O)(Oc1ccccc1C)Oc1ccccc1C`, the Potency entry is “inactive”.

Consider `COP(=S)(OC)Oc1nc(Cl)c(Cl)cc1Cl`, for which the Potency entry was “inactive”. Same read-out and setting: for `CCn1cc[n+](C)c1` (tested in a mixture with another compound) the value was “inactive”; for `O=S(=O)(O)F`, “inactive”. With `O=NN(CCO)CCO`, the Potency result is “inactive”. The same measure, in the same setting: for `O=[N+]([O-])c1cccc2cccc([N+](=O)[O-])c12` the value was “inactive”. `ClCBr`: the Potency entry is “inactive”. For `O=[N+]([O-])c1ccccc1-c1ccccc1`, the Potency result is “inactive”. Still for that read-out and setting: for `CC[C@]1(O)CC[C@H]2[C@@H]3CCC4=CCCC[C@@H]4[C@H]3CC[C@@]21C` the value was “inactive”.

As to `CNC(=O)Oc1cc(C)cc(C(C)C)c1`, the Potency result was “inactive”. Still for that read-out and setting: for `C#CCO` the value was “inactive”; for `CCCCn1cc[n+](C)c1.[Cl][Fe-]([Cl])([Cl])[Cl]`, “inactive”; for `Oc1cc(Cl)c(Cl)c(Cl)c1Cl`, “inactive”. On the same count and under the same terms, with `NC(=O)C(Cl)Cl` the entry was “inactive”; with `CCc1cccc(C)c1N(C(=O)CCl)[C@@H](C)COC`, “inactive”; with `Cc1c([N+](=O)[O-])c(C)c([N+](=O)[O-])c(C(C)(C)C)c1[N+](=O)[O-]`, “inactive”. For `COC(=O)c1cc(Oc2ccc(Cl)cc2Cl)ccc1[N+](=O)[O-]`, the Potency result is “inactive”. For the molecule `COP(=O)(OC)Oc1ccc([N+](=O)[O-])cc1`, the Potency result was “inactive”. The same measure, in the same setting: with `Nc1ccc(Cl)cc1C(=O)c1ccccc1F` the entry was “inactive”; with `CC1=C2C[C@H]3[C@@H](CC=C4C[C@@H](O)CC[C@@]43C)[C@@H]2CC[C@]12O[C@@H]1C[C@H](C)CN[C@H]1[C@H]2C`, “inactive”; with `C#CCC1=C(C)C(OC(=O)C2C(C=C(C)C)C2(C)C)CC1=O` (stereo not given), “inactive”. Regarding `CSC(C)(C)/C=N/O`, the Potency entry is “inactive”. Same read-out and setting: with `Nc1c(Cl)c(Cl)c(Cl)c(Cl)c1Cl` the entry was “inactive”. The same measure, in the same setting: for `CCN(CC)Cc1nccn1-c1ccc([N+](=O)[O-])cc1C(=O)c1ccccc1Cl` the value was “inactive”. As to `C[N+]1(C)[C@@H]2CC[C@H]1CC(OC(=O)C(CO)c1ccccc1)C2` (stereo not given in full), the Potency entry was “inactive”. Same read-out and setting: for `S=C=Nc1ccccc1` the value was “inactive”; for `CCC1(CC)C(=O)N=C(O)NC1=O`, “inactive”. The same measure, in the same setting: for `COc1nc(C)nc(NC(=O)NS(=O)(=O)c2ccccc2Cl)n1` the value was “inactive”. On the same count and under the same terms, for `Clc1cc(Cl)c(-c2cc(Cl)c(Cl)cc2Cl)cc1Cl` the value was “inactive”. Turning to `Brc1ccc(Oc2ccc(Br)cc2Br)c(Br)c1`, the Potency entry was “inactive”. Turning to `CN1CCc2cc(Cl)c(O)cc2[C@H]2c3ccccc3CC[C@@H]21`, the Potency entry is “inactive”. With `CCO/N=C(\CC)C1=C(O)CC(c2c(C)cc(C)cc2C)CC1=O` (stereo not given), the Potency entry was “inactive”. For `CN=C=O`, the Potency result is “inactive”.
